# Test results published in PubChem BioAssay AID1985 (Southern Research Specialized Biocontainment Screening …, 2009).
# Screen size: about 2,300 compounds; about 1,000 (43%) were called active. The set was probably picked from earlier hits. The list shows a part of the results. Entries with a potency or affinity are not part of this list. Unmarked numbers belong to inactive results. The rule behind the calls is not given here.
# Assay: PhoP regulon inhibitor project modified counter assay, GFP fluorescence readout, dose response (AID 1985)
# Conditions: S. Typhi, 4 h; series mostly up to 150 µM; inhibition: at the top concentration
SMILES,inhibition,outcome
N#C/C(=C\c1ccc(O)c(O)c1)C(=O)c1ccc(O)c(O)c1,29%,–
COc1ccc(CNC(=O)CCC(=O)N2C[C@H]3C[C@H](C2)c2cccc(=O)n2C3)cc1,-4.17%,–
CCOC(=O)Cc1nn(C)c(=O)c2ccccc12,-23.1%,–
O=C(/C=C/c1c(F)cccc1Cl)N1CCOCC1,17.3%,–
COc1cc(OC)nc(NC(=O)C(C)C)n1,-18.1%,–
NC(=O)c1c(NC(=O)CSc2nc(N)cc(=O)[nH]2)sc2c1CCCC2,5.12%,–
COCc1cc(=O)n2[nH]c(C)nc2n1,-4.12%,–
Nc1ccc(S(=O)(=O)Nc2ccc(Cl)nn2)cc1,24.8%,–
CC1=C(c2ccccc2)SC2=NCCN21,14.3%,–
O=C(COc1ccc(Cl)cc1)N1CCCCC1,-7.26%,–
CN(C)CCNC(=O)c1ccc(COc2ccc(Cl)cc2Cl)cc1,31.5%,–
O=C(NCc1cccnc1)c1ccc(COc2ccc(Cl)cc2)cc1,-4.41%,–
Clc1ccc(OCc2nn3c(C4CCCCC4)nnc3s2)c(Cl)c1,-17.4%,–
CC(=O)Nc1nc(C)c(-c2csc(Nc3ccc(O)cc3)n2)s1,4.57%,–
Cc1c(O)cccc1C(=O)N[C@@H](CSc1ccccc1)[C@H](O)CN1C[C@H]2CCCC[C@H]2C[C@H]1C(=O)NC(C)(C)C,–,inactive
CCc1nc(SCC(=O)NCCc2ccccc2)c2c(=O)n(C)c(=O)n(C)c2n1,-18.8%,–
Cc1cc(=O)oc2c(CN(C)Cc3ccccc3)c(O)ccc12,-8.93%,–
O=C(N/N=C\c1ccc(F)cc1)c1ccc(F)cc1,11.9%,–
CN(CCOc1ccc(Cl)cc1)CC(O)c1ccccc1 (stereo unspecified),5.59%,–
CC(C)CNC(CC(=O)O)c1ccccc1 (stereo unspecified),-0.97%,–
CC(c1cccnc1)N(CCN(C)C)C(=O)Nc1ccc(Cl)c(Cl)c1 (stereo unspecified),16.1%,–
CCS(=O)(=O)N1CCC(C(=O)NCc2cc(OC)ccc2OC)CC1,9.84%,–
O=[N+]([O-])c1ccc(CN2CCSCC2)cc1,0.47%,–

SMILES,inhibition,outcome
CNC(CC(=O)c1ccc([N+](=O)[O-])cc1)C(Cl)(Cl)Cl (stereo unspecified),38.9%,–
COc1ccc(Cl)cc1NC(=O)CN(C)CC(=O)Nc1ccccc1C(F)(F)F,-29%,–
Cn1nnnc1SCc1nnc(-c2ccccc2Br)o1,16.3%,–
O=C(Nc1ccc(Cl)cc1)N1CCOC12CCC1(CC2)OCCO1,-9.64%,–
Cc1cc(=O)oc2cc(OCC(=O)NC3CCCC3)ccc12,-2.92%,–
COc1ccc(Nc2c3c(nc4ccccc24)CCC3)cc1,4.93%,–
Cc1cccc(Nc2c3c(nc4ccccc24)CCC3)c1,31.8%,–
Cc1ccc(CSc2nc3c(c(=O)[nH]2)CCC3)cc1,20.2%,–
FC(F)(F)c1ccccc1NC1=NCCC1,-30.2%,–
CCCCNCCCOc1cccc(Cl)c1Cl,-22.7%,–
COc1ccccc1/C=N/N1C(=O)c2cccc3cccc(c23)C1=O,29.8%,–
O=C(NC(=S)Nc1ccc(S(=O)(=O)Nc2nccs2)cc1)c1cccnc1,8.15%,–
C=CCSc1nnc(NC(=O)CSc2nc3ccccc3o2)s1,22%,–
CCOC(=O)c1nc2cc3n(c(CC(C)C)c-2c1C)CC(C)=C3C,11%,–
NS(=O)(=O)c1ccc(CCNC(=O)C(=O)C2C(=O)Nc3ccccc32)cc1 (stereo unspecified),8.28%,–
COc1ccccc1-c1cc2nc(C)c(CCC(=O)NC(C)CCc3ccco3)c(C)n2n1 (stereo unspecified),2.19%,–
CC(C)C(=O)Nc1ccccc1-c1nc2ccccc2[nH]c1=O,-4.32%,–
COc1cccc(NC(=O)CN(C)C(C)C(=O)Nc2ccc(S(=O)(=O)N3CCOCC3)cc2)c1 (stereo unspecified),-38.9%,–
N/C(=N\OC(=O)C(c1ccccc1)c1ccccc1)c1ccncc1,-18.8%,–
COc1ccc(N(C(=O)c2cccnc2)S(=O)(=O)c2ccc(F)cc2)cc1,2.07%,–
CCOC(=O)C(O)(NC(=O)c1cccnc1)C(F)(F)F (stereo unspecified),-10.6%,–
O=C(Nc1ccc(S(=O)(=O)N2CCCC2)cc1)c1cccnc1,-25.5%,–
N/C(=N\OC(=O)COc1ccc2ccccc2c1)c1ccccn1,11.2%,–

SMILES,inhibition,outcome
O=C1CCCC2=C1C(c1ccncc1)Nc1ccccc1N2 (stereo unspecified),16.9%,–
COCCNC(=O)Cn1cnc2c1c(=O)n(C)c(=O)n2C,-1.4%,–
c1ccc2sc(N3CN(CCN4CCOCC4)CN(c4nc5ccccc5s4)C3)nc2c1,-24.9%,–
CN(C)CCOC(=O)c1sc2ccccc2c1Cl,38.7%,–
CC1CCN(c2nc3ccc(C(=O)NCCCN4CCCCC4)cc3s2)CC1,-2.78%,–
CN1CCN(c2ccccc2NC(=O)c2sc3ccccc3c2Cl)CC1,-3.31%,–
COc1ccc2sc(N(CCCN(C)C)C(=O)c3ccc(S(=O)(=O)N4CCc5ccccc5C4)cc3)nc2c1,24.1%,–
COc1cc(CNCCCN2CCOCC2)c(Br)cc1OCC(=O)Nc1ccccc1C,-12%,–
CCc1c(C)nc2cc(-c3cc(OC)cc(OC)c3)nn2c1N1CCCC1,-7.01%,–
Cc1ccc(C2CC(=O)NC(SCCC(C)C)=C2C#N)cc1 (stereo unspecified),2.37%,–
COc1ccc2c(c1)c1nc(SCC(C)C)n(CCO)c(=O)c1n2C,-6.9%,–
O=C(NCC1CCCO1)c1cc2ccccc2oc1=O (stereo unspecified),-15.1%,–
O=S(=O)(c1ccccc1)c1nc(-c2cccs2)oc1NCC1CCCO1 (stereo unspecified),-1.6%,–
O=C(O)c1ccc(CSc2nnnn2C2CCCCC2)cc1,-14.6%,–
Cc1cc(NC(=O)COC(=O)c2cccc(S(=O)(=O)N(C)C3CCCCC3)c2)no1,-24.1%,–
O=C(O)Cn1c(=O)c2c3c(sc2n(Cc2ccccc2F)c1=O)CCCC3,35.5%,–
CC1(C)Oc2ccc3ccc(=O)oc3c2/C(=C/NCCN/C=C2\C(=O)C(C)(C)Oc3ccc4ccc(=O)oc4c32)C1=O,7.3%,–
Cc1cccc(N(C(=O)CCC(=O)Nc2ccccn2)C(C(=O)NC(C)C)c2ccc(O)cc2)c1 (stereo unspecified),4.7%,–
CCN1CCN(C(=O)/C=C/c2cccc(Cl)c2)CC1,-10.1%,–
CCN1CCN(C(=O)Cc2coc3cc(C)cc(C)c23)CC1,-20.3%,–
CN1CCN(C(=O)CSc2ccc(Cl)cc2)CC1,31.1%,–
O=C(O)c1cc2cc(F)ccc2[nH]1,15.1%,–
CCN1CCN(C(=O)c2cc3ccc(OC)cc3[nH]2)CC1,-18.3%,–

SMILES,inhibition,outcome
COC(=O)C(O)(c1c(C)[nH]n(-c2ccccc2)c1=O)C(F)(F)F (stereo unspecified),33.2%,–
COc1cccc(C(c2c(C)[nH]n(-c3ccccc3)c2=O)c2c(C)[nH]n(-c3ccccc3)c2=O)c1O,35.1%,–
Cc1c(-n2c(SCC(=O)C(C)(C)C)nc3ccccc3c2=O)c(=O)n(-c2ccccc2)n1C,-0.29%,–
Cc1nc(SCC(=O)N2c3ccccc3Sc3ccccc32)n[nH]1,21.8%,–
CC(=O)NCCn1c(SCc2ccccc2C)nc2ccccc2c1=O,-0.79%,–
CC1(C)Cc2c(sc(NC(=O)COc3ccc(Cl)cc3)c2C(N)=O)C(C)(C)N1,-2.39%,–
CCC1Oc2ccc(C)cc2N(CC(=O)NCC2COc3ccccc3O2)C1=O (stereo unspecified),-15.5%,–
COc1ccccc1NC(=O)CN1CCC(c2nc3ccc(C)cc3[nH]2)CC1,22.9%,–
COc1ccc(C)cc1NC(=O)C1CCN(S(=O)(=O)c2c(C)noc2C)CC1,1.95%,–
COc1ccccc1-n1nc(C(=O)NCc2ccco2)c2ccccc2c1=O,30.5%,–
CC1CCN(CCCNC(=O)c2ccc3c(=O)n(Cc4ccc(Cl)cc4)c(=S)[nH]c3c2)CC1,3.32%,–
O=C(O)CC12CC3CC(C1)CC(n1ncc(NCC4CCCO4)c(Cl)c1=O)(C3)C2 (stereo unspecified),3.46%,–
CCOC(=O)c1nc(C)n(-c2cc(Cl)ccc2Cl)n1,-10.8%,–
O=C(CN1C2=NCCN2c2ccccc21)c1ccco1,7.45%,–
Cc1ccc(CN2C3=NCCN3c3ccccc32)cc1,34.5%,–
COc1cccc2[nH]c3c(N4CCN(Cc5ccc6c(c5)OCO6)CC4)ncnc3c12,21.1%,–
O=c1cc(-c2ccccc2)nc(N2CCN(Cc3ccccc3)CC2)[nH]1,4.19%,–
c1cc2c(cc1Oc1nc(N3CCOCC3)nc(N3CCOCC3)n1)OCO2,8.09%,–
Cc1ccc2nc3c(c(N)c2c1)CCN3C,5.98%,–
CC(C)N=C(N)N=C(N)Nc1ccc(Cl)cc1,30.1%,–
Cc1cc(NCCCn2ccnc2)n2ncc(-c3ccccc3)c2n1,12.4%,–
C[C@@H](C(=O)NC1CCCC1)N1C(=O)N2CCc3c([nH]c4ccccc34)[C@@]2(C)C1=O,0.62%,–
O=S1(=O)CC=C(CSC(=S)NC2CCS(=O)(=O)C2)C1 (stereo unspecified),-1.71%,–

SMILES,inhibition,outcome
CCc1cc(CNC(=O)C2CCC(=O)N(Cc3cccc(F)c3)C2)on1 (stereo unspecified),-19.1%,–
CC(C)NC(=O)CN1CCN(Cc2nc(C(c3ccccc3)c3ccccc3)no2)CC1,5.91%,–
Cc1cnc(NC(=O)CN2C(=O)C3CC=CCC3C2=O)s1 (stereo unspecified),-26.5%,–
Cc1cc(NS(=O)(=O)c2ccc(Nc3nc(-c4sc(NC(=O)c5ccccc5)nc4C)cs3)cc2)no1,15.4%,–
CCc1nnc(NS(=O)(=O)c2ccc(NC(=S)NC(=O)/C=C/c3ccc(C(C)C)cc3)cc2)s1,17.6%,–
COc1nccnc1NS(=O)(=O)c1ccc(NC(=S)NC(=O)c2cccnc2)cc1,-4.26%,–
Cc1cc(NS(=O)(=O)c2ccc(NC(=O)C(C)Oc3ccc4c(C)cc(=O)oc4c3)cc2)no1 (stereo unspecified),-2.24%,–
CC(C)n1cnnc1SCC(=O)Nc1ccc(Br)cc1F,-8.64%,–
COC(=O)c1ccc(C)c(NC(=O)CN2C(=O)c3ccccc3S2(=O)=O)c1,21.6%,–
CS(=O)(=O)c1cnc2c(-c3ccc(F)cc3)cnn2c1N,-8.92%,–
COc1ccc(NC(=O)N2CCc3ccccc32)cc1,30%,–
O=C(CCl)NC1CCCc2ccccc21 (stereo unspecified),19.6%,–
S=C(NCc1ccc(Cl)cc1)Nc1ccncc1,16.9%,–
Cc1ccc(NC(=O)C(=O)NCc2ccncc2)cc1,-2.82%,–
CCOc1ccccc1NC(=O)Nc1ccncc1,14.8%,–
CCCCOc1ccc(-c2nnn(CC(=O)Nc3ncc(CC(=O)OCC)s3)n2)cc1,15.7%,–
CCOc1ccc(N2C(=O)CN(O)C=C3N=c4ccccc4=C32)cc1,-16.3%,–
Cc1cccc(OCCSc2nnc(-c3ccoc3C)n2C)c1,0.34%,–
O=C(NCCCN1CCOCC1)c1sc2cc(Cl)ccc2c1Cl,25.4%,–
